Data: PubChem BioAssay AID504832 (National Center for Advancing Translational Sciences (NCATS), 2011)
Screen size: about 310,000 compounds; about 18,000 (5.8%) were called active. Another 22% or so got no clear call; they are omitted. This is one part of a sample in which actives are shown more often than they occur. Unmarked numbers belong to inactive results. The call rests on the fitted dose curve; in most records, active means well fitted inhibition curve with a large enough effect; inconclusive means small, poorly fitted or top-dose-only effect, or another doubt; inactive means no such curve, though single readings can be large or run the other way.

Test: Primary qHTS for delayed death inhibitors of the malarial parasite plastid, 48 hour incubation
Conditions: P. falciparum luciferase growth in erythrocytes; series mostly up to 28.7 µM; activity change, negative = inhibition: at the top concentration
Summary of the method: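 Erythrocytes infected with P. falciparum carrying an integrated firefly luciferase reporter (2% hematocrit, 0.1% parasitemia final) were exposed to compounds in RPMI 1640 with 0.5% Albumax at 37 C, 5% CO2. Growth inhibition was scored as reduced luminescence.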
On the % scale 0 is the no-effect control and ±100 the full control effect; potency means the concentration at half of the fitted maximal effect.

Compound | activity change, negative = inhibition [%] | Potency
COc1ccccc1-n1c(C)nc2cc(C(=O)NCc3ccc4c(c3)OCO4)ccc21 | 14.5 | –
COc1ccccc1C1=CC(=O)C[C@H](c2ccc(F)cc2)C1 | -28.2 | –
COCCNC(=O)c1ccccc1NS(=O)(=O)c1ccc(C)c([N+](=O)[O-])c1 | -2.7 | –
CCc1ccc(C(CNc2nc(C(F)(F)F)nc3ccccc23)N(C)C)cc1 (stereo not drawn) | – | 11.7 µM (active)
CC(=O)Nc1cccc(-c2csc(Nc3cccc(C)n3)n2)c1 | 286 | –
COc1ccc(C2CC(c3ccc([N+](=O)[O-])cc3)=NN2C(C)=O)cc1 (stereo not drawn) | 37.5 | –
Cc1ccc(C)c(NC(=O)CN(C)C(=O)c2ccc3ncsc3c2)c1 | -3.05 | –
COc1ccc(C2=NS(=O)(=O)N(C)C(C(=O)N(C)Cc3ccccc3)=C2)cc1 | 3.56 | –
Cn1cnc2c1c(=O)n(Cc1ccccc1C#N)c(=O)n2C | -8.15 | –
CC1(C)O[C@@H]2[C@H](O1)[C@@H](CO)O[C@H]2n1c(N2CCCCC2)nc2c(N)ncnc21 | -1.31 | –
CC1CCCC(C)N1C(=O)CSc1nnnn1C1CCCC1 (stereo not drawn) | 27.6 | –
CCN(CC(=O)NCC(=O)Nc1cccc(C)c1C)Cc1ccccc1 | -14.2 | –
O=C(NC1CCN(S(=O)(=O)c2ccc(F)cc2)CC1)c1ccccc1 | -8.27 | –
Cc1nc(NCCN)c(C#N)c2c1COC(C)(C)C2 | -8.6 | –
COc1ccc(Br)cc1/C=N/n1c(C)nnc1C | 0.549 | –
CC(=O)N1CCc2c(sc(NC(=O)CCS(=O)(=O)c3ccc(C)cc3)c2C(N)=O)C1 | -24.3 | –
CN(C)C(=O)CCC(=O)N1CCCCC1C(=O)Nc1ccc(Oc2ccccc2F)cc1 (stereo not drawn) | 27.6 | –
O=Cc1cn(-c2ccccc2)nc1-c1ccccn1 | 21.5 | –
COc1cccc(N2CC(NS(=O)(=O)c3cccs3)CC2=O)c1 (stereo not drawn) | 3.72 | –
Cc1c2cn[nH]c(=O)c2c(C)n1Cc1ccc(F)cc1 | – | 11.7 µM (active)
COc1cc(C2C(C#N)=C(C)NC3=C2C(=O)CC(C)(C)C3)ccc1O (stereo not drawn) | – | 10.4 µM (active)
O=C(CN(C(=O)c1csnn1)c1ccc(Br)cc1)NC1CCCC1 | 18.7 | –
COc1ccc(NC(=O)CCC(=O)N2CCN(S(=O)(=O)c3ccc(C)cc3)CC2)c(OC)c1 | -9.09 | –
CC(=O)N1CCc2cc(S(=O)(=O)NC3CCCCC3)ccc21 | -10.2 | –
O=C(Nc1ccc(NC(=O)c2cccs2)cn1)c1ccco1 | 281 | –
CCOC(=O)N1CCC(NC(=O)c2cnn3ccccc23)CC1 | 3.52 | –
CC(C)c1ccccc1OCC(O)CN(CC(O)COc1cccc2ccccc12)C(C)C (stereo not drawn) | – | 1.65 µM (active)

Compound | activity change, negative = inhibition [%] | Potency
COC(=O)c1ccc(NC(=O)CSc2nc(N)c(NC(=O)c3ccc(Br)o3)c(=O)[nH]2)cc1 | 3.29 | –
CCOc1ccccc1/C=N/Nc1nc2ccccc2o1 | -29.1 | –
Cc1c(CN2CCC(n3nccc3NC(=O)CCc3ccccc3)CC2)cnn1C | 18.2 | –
COc1ccc(Cl)cc1NC(=O)c1oc(C)nc1C | 24 | –
O=C(CN1C(=O)S/C(=C\c2ccccc2Cl)C1=O)NC1C=CS(=O)(=O)C1 (stereo not drawn) | 1.18 | –
Cc1ccc(-c2nnc(Nc3ccc(C(=O)N(C)C)cc3)c3ccccc23)cc1S(N)(=O)=O | – | 9.28 µM (active)
CCOc1ccccc1NC(=O)NC1CCCCCCC1 | -19.6 | –
Cc1cc(N2C(=O)C3CCCN3C2c2ccc(Cl)c(Cl)c2)no1 (stereo not drawn) | 2.43 | –
COc1ccc(C2=NOC(Cn3nc(C(=O)NCc4ccc5c(c4)OCO5)cc3-c3ccccc3)C2)cc1 (stereo not drawn) | – | 9.28 µM (active)
COC(=O)C(C)Oc1ccc2c(-c3cccc([N+](=O)[O-])c3)cc(=O)oc2c1 (stereo not drawn) | 0.049 | –
CS(=O)(=O)c1sc2nc(-c3ccccc3)cc(-c3ccccc3)c2c1N | – | 4.65 µM (active)
CC(C)(C)OC(=O)N1CCC(C(=O)NNC(=O)c2ccc(Cl)cc2Cl)CC1 | 15.3 | –
Cc1cc(=O)oc2c3c(cc(OCC(=O)N[C@H](C(=O)O)c4ccccc4)c12)OC(C)(C)CC3 | 5.58 | –
Cc1c(C)n2c(SCC(=O)NC3CCCC3)nnc2[nH]c1=O | -5.51 | –
CC(C)C1N=C2c3ccccc3N=C(SCC(=O)c3ccc(O)c(O)c3)N2C1=O (stereo not drawn) | – | 11.7 µM (active)
O=[N+]([O-])c1ccc(Oc2ccc(F)cc2Br)c2ccncc12 | – | 14.7 µM (active)
CC(C)C(=O)Nc1c2c(nn1-c1ccccc1)CSC2 | 6.94 | –
NC(=O)C1CCN(C(=O)c2cn(-c3ccccc3)nc2-c2cccnc2)CC1 | 20.7 | –
Nc1ccccc1SC(C[N+](=O)[O-])c1ccccc1 (stereo not drawn) | – | 4.15 µM (active)
O=C(NC1CCCC1)C1CC(=O)N(c2ccc(F)cc2)C1 (stereo not drawn) | 46.9 | –
COc1ccc(/C=C/C(=O)OCC(=O)NCc2cccs2)cc1OC | 9.68 | –
O=C(Nc1c2c(nn1-c1ccccc1)CS(=O)(=O)C2)C1CCCC1 | -1.05 | –
Cc1nn(C)c(C)c1NS(=O)(=O)c1ccc(OC(F)(F)F)cc1 | 9.37 | –
COc1ccccc1C(=O)NC(=O)COC(=O)c1ccco1 | 0.409 | –
Cc1cn([C@H]2CC(F)[C@@H](CO)O2)c(=O)[nH]c1=O (stereo partly drawn) | 0.676 | –
COc1cccc(CNS(=O)(=O)c2ccc3c(c2)CC(C)N3C(C)=O)c1 (stereo not drawn) | 19.4 | –
